Bioassay records from PubChem BioAssay.
A selection: hits, their analogues and other compounds. The true share with any hit is near 1.4%.
LmPK inhibitor = qHTS Assay for Inhibitors of Leishmania Mexicana Pyruvate Kinase (LmPK); Q27686; purified LmPK, Kinase-Glo ATP luminescence, 1 h; Potency, µM (top dose mostly 57.5 µM), for the others: at the top dose activity change, negative = inhibition, usual class: inhibitors; hit rate 0.37% among 290,000
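In 50 mM imidazole pH 7.2 with 7 mM MgCl2, LmPK (0.1 nM) turned over PEP (0.5 mM) and ADP (0.1 mM) for 1 h at room temperature. Luciferase read-out of ATP.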
AmpC inh detg = qHTS Inhibitors of AmpC Beta-Lactamase (assay with detergent). AID 485294, 2010. P00811. Potency, µM (doses to about 114 µM), inactives show at the highest dose activity change, negative = inhibition, usual class: inhibitors. hit rate 0.041% among 370,000. AmpC hydrolysis of nitrocefin, absorbance 480 nm, 0.01% Triton;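 also: 0% = no-compound wells and -100% = no-enzyme wells; nearly all actives have a fitted effect of over 25% in size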
Target sequence (P00811 whole entry, looked up): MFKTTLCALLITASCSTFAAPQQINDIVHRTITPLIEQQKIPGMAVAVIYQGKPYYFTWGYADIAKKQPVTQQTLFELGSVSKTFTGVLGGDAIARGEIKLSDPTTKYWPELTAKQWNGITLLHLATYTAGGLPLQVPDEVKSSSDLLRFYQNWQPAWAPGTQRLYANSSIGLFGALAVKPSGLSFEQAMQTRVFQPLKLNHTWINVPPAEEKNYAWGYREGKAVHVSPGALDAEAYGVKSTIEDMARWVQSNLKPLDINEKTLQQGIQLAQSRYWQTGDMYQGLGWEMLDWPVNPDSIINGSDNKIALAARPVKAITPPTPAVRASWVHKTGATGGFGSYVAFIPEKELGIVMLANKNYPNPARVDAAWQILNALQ
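AmpC (5.3 nM in the dispensed reagent) in 20 mM phosphate pH 7.0 with 0.01% (detergent screen) or 0.0001% Triton X-100 was preincubated with compounds for 15 min at room temperature. Nitrocefin was then added from an 800 uM solution, and hydrolysis was followed at 480 nm.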
Tb PYK inh = qHTS of Trypanosoma Brucei Inhibitors; AID 624173, 2012; hit rate 0.12% among 410,000; Potency, µM (highest dose often 76.8 µM), for the others: at the highest dose activity, negative = inhibition, actives largely listed as inhibitors; pyruvate kinase (Trypanosoma brucei), Q57TT1; TbPYK enzyme, Kinase-Glo Plus ATP luminescence, 45 min; also: nearly all actives have a fitted effect of over 50% in size
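Assay buffer: 50 mM TEA pH 7.2, 100 mM KCl, 10 mM MgCl2, 0.05% BSA, 0.01% Tween-20. Pyruvate kinase from T. brucei plus substrate met compound, then ADP (130 uM final). Luminescence was read post 45 min RT.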
RE007 growth inh = qHTS Assay for Inhibitors of the HIV-1 protein Vpr; hit rate 0.21% among 360,000; S. pombe RE007 Vpr strain, BacTiter-Glo ATP luminescence, 24 h; Potency, µM (titrated, usually from 92.2 µM), without a hit: at the top dose activity change, negative = less growth, most hits filed as inhibitors; active = well fitted falling curve with a large enough effect; inconclusive = small, poorly fitted or top-dose-only effect; inactive = no such curve, though single readings can be large or run the other way; also: nearly all actives have a fitted effect of over 50% in size
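Fission yeast strain RE007, carrying one chromosomally integrated HIV-1 vpr copy, was seeded at OD 0.01 in PMG+AL medium with 23 nL pinned compound. After 24 h at 30 °C and 99% humidity, viability was read by BacTiter-Glo luminescence.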
AmpC inh no detg = qHTS Inhibitors of AmpC Beta-Lactamase (assay without detergent); hit rate 0.52% among 330,000; Potency, µM (top dose mostly 57.1 µM), for inactives: at the top dose activity change, negative = inhibition, usual class: inhibitors; AmpC nitrocefin hydrolysis, absorbance 480 nm, 0.0001% Triton; AID 485341, 2010;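 also: plate controls were no compound for no effect and no enzyme for full effect; nearly all actives have a fitted effect of over 20% in size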
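AmpC (5.3 nM in the dispensed reagent) in 20 mM phosphate pH 7.0 with 0.01% (detergent screen) or 0.0001% Triton X-100 was preincubated with compounds for 15 min at room temperature. Nitrocefin was then added from an 800 uM solution, and hydrolysis was followed at 480 nm.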
Giardia FBPA inh = qHTS Assay for Inhibitors of Fructose-1,6-bisphosphate Aldolase from Giardia Lamblia. AID 2451, 2010. purified Giardia FBPA. hit rate 0.71% among 290,000. Potency, µM (top dose mostly 59.6 µM), for inactives: at the top dose activity, negative = inhibition, hits mostly inhibitors. A8B2U2; also: nearly all actives have a fitted effect of over 55% in size
Target sequence (A8B2U2 whole entry, looked up): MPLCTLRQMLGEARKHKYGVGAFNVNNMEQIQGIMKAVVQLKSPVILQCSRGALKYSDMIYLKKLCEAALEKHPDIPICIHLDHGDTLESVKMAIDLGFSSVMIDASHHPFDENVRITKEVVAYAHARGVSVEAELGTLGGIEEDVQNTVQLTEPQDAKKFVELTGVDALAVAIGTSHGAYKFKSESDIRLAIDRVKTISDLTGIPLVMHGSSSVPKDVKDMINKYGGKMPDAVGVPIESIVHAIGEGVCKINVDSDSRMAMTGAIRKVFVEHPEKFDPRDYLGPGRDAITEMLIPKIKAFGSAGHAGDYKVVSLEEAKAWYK
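Giardia FBPA (40 nM reagent) was preincubated 10 min at RT with compound (up to 57.5 uM final), then substrate plus GAPDH/TPI/NAD/arsenate coupling system with diaphorase/resazurin was added; resorufin fluorescence (525/598 nm) was read after 20 min.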
The depositor's hits bear a star. Unless noted, calls follow the shape of the dose curve; as a rule, active = well fitted curve in the direction sought with a large enough effect; inconclusive = small, poorly fitted or top-dose-only effect, or another doubt; inactive = no such curve, though single readings can be large; an effect the other way counts as inactive or inconclusive. Unless noted, % is scaled to controls: 0 for no effect and ±100 for the full control effect; potency is read from the fitted curve at half-maximal effect.

Screening CCN1CCN(c2cc(C)c3cc(NC(=O)/C=C/c4ccc(OCCC(C)C)cc4)ccc3n2)CC1 returned AmpC inh detg 3.2% and Tb PYK inh 0.2%.
For COc1ccc2nc(NC(=O)Nc3ccccc3OC)sc2c1 the results were LmPK inhibitor 0.7%, AmpC inh detg -6.4%, Tb PYK inh -1.7%, RE007 growth inh -4.6%, AmpC inh no detg -15.2% and Giardia FBPA inh 4.4%.
For COc1cccc(NC(=O)Nc2ccc3c(c2)N(C)C(=O)CS3)c1 the results were LmPK inhibitor 5.3%, AmpC inh detg -7.2%, Tb PYK inh -3.9%, RE007 growth inh -4.7%, AmpC inh no detg 3.16µM* and Giardia FBPA inh -4.2%.
COc1cc(NC(=O)CSc2cc(=O)n(C)c3ccccc23)cc(OC)c1OC was read as AmpC inh detg -6.2% and Tb PYK inh -8.0%.
For COc1ccc(Cl)cc1NC(=O)C(C)OC(=O)c1ccc(NS(=O)(=O)c2ccc3[nH]c(=O)[nH]c3c2)cc1 (stereo not drawn) the results were LmPK inhibitor 1.5%, AmpC inh detg -8.7%, Tb PYK inh -12.4%, RE007 growth inh -11.6%, AmpC inh no detg 3.55µM* and Giardia FBPA inh 5.8%.
For Cc1nn(C)c2c1c(-c1ccccc1)cc(=O)n2Cc1ccc(F)cc1 the results were AmpC inh detg -4.4% and Tb PYK inh 0.6%.
Screening Cn1c(Cc2c[nH]c3ccccc23)n[nH]c1=S returned LmPK inhibitor -5.3%, AmpC inh detg 1.0%, Tb PYK inh 17.8µM*, RE007 growth inh 0.9%, AmpC inh no detg -12.8% and Giardia FBPA inh -27.1%.
CCc1ccc(S(=O)(=O)/N=C2\C=C(Nc3ccc(O)cc3)C(=O)c3ccccc32)cc1 was read as LmPK inhibitor -19.4%, AmpC inh detg -14.4%, Tb PYK inh inconclusive, RE007 growth inh -27.1%, AmpC inh no detg -34.6% and Giardia FBPA inh 1.41µM*.
COc1ccc2c(c1)CCc1cn3nc(C)cc3nc1-2 was read as LmPK inhibitor 1.8%, AmpC inh detg -3.4%, Tb PYK inh 0.7%, RE007 growth inh -21.8%, AmpC inh no detg -1.6% and Giardia FBPA inh 17.7µM*.
For COCCOC(=O)c1[nH]c2c(c1C)C(=O)C(C(=O)OC)C(C)C2 (stereo not drawn) the results were LmPK inhibitor 2.6%, AmpC inh detg -7.4%, Tb PYK inh -6.6%, RE007 growth inh -1.8%, AmpC inh no detg -10.5% and Giardia FBPA inh inconclusive.
For Cc1oc(=O)c(NC(=O)c2ccccc2)cc1C(=O)c1ccccc1 the results were LmPK inhibitor -12.1%, AmpC inh detg -11.8%, Tb PYK inh -19.9%, RE007 growth inh 20µM*, AmpC inh no detg -41.9% and Giardia FBPA inh -9.4%.
CCc1ccc(S(=O)(=O)/N=C2\C=CC(=O)c3ccccc32)cc1 was read as LmPK inhibitor -14.9%, AmpC inh detg -4.0%, AmpC inh no detg 15.8µM* and Giardia FBPA inh 7.06µM*.
Screening NS(=O)(=O)c1ccc(N2N=C(c3ccccc3)CC2c2cccc(F)c2)cc1 (stereo not drawn) returned LmPK inhibitor -0.9%, AmpC inh detg inconclusive, Tb PYK inh -4.3%, RE007 growth inh 21.9%, AmpC inh no detg -25.6% and Giardia FBPA inh -8.4%.
For O=C(Nc1cccc(Cl)c1)Nc1nnc(-c2ccncc2)s1 the results were LmPK inhibitor -0.4%, AmpC inh detg inconclusive, Tb PYK inh -8.5%, RE007 growth inh -3.0%, AmpC inh no detg 15.8µM* and Giardia FBPA inh -4.8%.
For CSc1nnc(SCC(=O)Nc2ccc3[nH]c(=O)[nH]c3c2)s1 the results were AmpC inh detg -2.1%, Tb PYK inh -9.3%, RE007 growth inh 15.1% and AmpC inh no detg -8.4%.
`O=C(N/N=C/c1cn(Cc2cccc(F)c2)c2ccccc12)c1cc(O)cc(O)c1` gave LmPK inhibitor 14.9%, AmpC inh detg inconclusive, Tb PYK inh 1.2%, RE007 growth inh 30.3%, AmpC inh no detg 12.6µM* and Giardia FBPA inh -6.8%.
Screening Nc1cc(C(=O)O)c(N)c2c1C(=O)c1ccccc1C2=O returned LmPK inhibitor 25.1µM*, AmpC inh detg 0.1%, Tb PYK inh inconclusive, RE007 growth inh inconclusive, AmpC inh no detg -27.9% and Giardia FBPA inh inconclusive.
Screening O=C(Sc1ccc(Cl)cc1)c1ccccn1 returned Tb PYK inh -6.8% and RE007 growth inh 22.4µM*.
For O=C(CC1NCCNC1=O)Nc1ccccc1F (stereo not drawn) the results were AmpC inh detg 1.6% and Tb PYK inh 2.5%.
Screening COc1ccc(NC(=O)C2CC(=O)n3cnnc3S2)cc1 (stereo not drawn) returned LmPK inhibitor 12.5%, AmpC inh detg -2.0%, Tb PYK inh -23.4%, RE007 growth inh inconclusive, AmpC inh no detg 8.4% and Giardia FBPA inh inconclusive.
For CCOc1ccc(-n2c(CCc3ccccc3)n[nH]c2=S)cc1 the results were LmPK inhibitor inconclusive, AmpC inh detg 6.7%, Tb PYK inh 3.16µM*, RE007 growth inh 12.9%, AmpC inh no detg -17.3% and Giardia FBPA inh 4.3%.
For O=C(Nc1ccccc1C(=O)N/N=C/c1ccccc1)c1ccco1 the results were LmPK inhibitor -2.9%, AmpC inh detg -2.1%, Tb PYK inh 3.4%, RE007 growth inh -24.8%, AmpC inh no detg -50.6% and Giardia FBPA inh 3.0%.
Screening Cc1ccc(/C=C2/C(=O)c3ccc(C(=O)O)cc3C2=O)o1 returned LmPK inhibitor -9.0%, AmpC inh detg 2.4%, Tb PYK inh inconclusive, RE007 growth inh 8.0%, AmpC inh no detg -12.7% and Giardia FBPA inh inconclusive.
Screening COc1ccc(/C=C(/CC(=O)NCc2ccc(Cl)cc2)c2nc3ccccc3s2)cc1 returned LmPK inhibitor -1.1%, AmpC inh detg 3.3%, Tb PYK inh 1.1%, RE007 growth inh 12.8%, AmpC inh no detg 17.8µM* and Giardia FBPA inh 10.2%.
For COc1cccc(OC)c1-c1cc(C(=O)NC2(C(=O)O)C3CC4CC(C3)CC2C4)nn1-c1ccnc2cc(Cl)ccc12 (stereo not drawn) the results were Tb PYK inh -9.5%.
CCN(Cc1ccccc1)C(=O)c1cc(-c2ccccc2)n[nH]1 was read as AmpC inh detg inconclusive and Tb PYK inh -5.4%.
